Where “and” joins values, the source holds several entries; their conditions need not be identical. Equal values may be shown once. Records with an inconclusive call do not appear. Some structures have more than one record in an assay (separate samples or runs), and their calls can disagree. Calls of active or inactive are those of the source. Rule for the calls, unless noted: active = hit-call score of the fitted dose curve at least 0.9, where 1 is the maximum; inactive = score below 0.9.
How the values were obtained:
[1] = molecular target: Myc proto-oncogene protein (Homo sapiens) (UniProt P01106); test: ATG_Myc_CIS: Attagene CIS-FACTORIAL HepG2 Assay for human Myelocytomatosis (Myc) Proto-Oncogene Transcription Factor (AID 2282990); conditions: HepG2, Attagene cis-reporter transcription factor activity; actives raise or lower the signal
Chain of Myc proto-oncogene protein (Homo sapiens) (P01106 whole entry, looked up): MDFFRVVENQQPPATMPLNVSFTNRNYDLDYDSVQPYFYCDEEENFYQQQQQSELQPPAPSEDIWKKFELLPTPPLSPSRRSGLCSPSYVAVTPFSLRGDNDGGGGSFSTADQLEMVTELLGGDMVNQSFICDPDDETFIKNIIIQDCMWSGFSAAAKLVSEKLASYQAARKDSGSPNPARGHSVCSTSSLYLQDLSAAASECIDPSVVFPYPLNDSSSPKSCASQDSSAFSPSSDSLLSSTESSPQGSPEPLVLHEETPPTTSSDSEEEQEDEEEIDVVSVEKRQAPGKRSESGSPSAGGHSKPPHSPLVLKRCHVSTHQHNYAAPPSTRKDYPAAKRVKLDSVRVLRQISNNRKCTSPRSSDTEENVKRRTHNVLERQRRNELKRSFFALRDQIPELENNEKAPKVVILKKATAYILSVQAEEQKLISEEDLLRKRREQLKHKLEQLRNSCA
Outline: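 Multiplexed cis-reporter transcription in HepG2 cells after 24 h chemical treatment. Reporter mRNA measured by RT-PCR and capillary electrophoresis fluorescence; activity fitted bidirectionally against DMSO control.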

[2] = ATG_NF_kB_CIS: Attagene CIS-FACTORIAL HepG2 Assay for human Nuclear Factor Kappa B (NF-kB) (AID 2282991); conditions: HepG2 Attagene cis-factorial NF-kB reporter mRNA; actives raise or lower the signal
Outline: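 HepG2 cells transfected with cis-promoter-driven reporter units, so endogenous transcription factor activity is measured. Reporter mRNA quantified 24 h after dosing by RT-PCR and capillary electrophoresis, with bidirectional fitting against DMSO.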

[3] = ATG_NRF2_ARE_CIS: Attagene CIS-FACTORIAL HepG2 Assay for human Nuclear Factor Erythroid 2 Related Factor 2 (NFR2) response to Antioxidant Response Elements (ARE) (AID 2282992); conditions: HepG2 Attagene ARE/NRF2 reporter, transcription factor activity; actives raise or lower the signal
Outline: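 HepG2 cells transiently transfected with multiplexed cis-regulated reporter transcription units measure endogenous transcription factor activity. Reporter mRNA at 24 h is quantified by RT-PCR, fluorescent labelling and capillary electrophoresis, with bidirectional fitting relative to DMSO.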

[4] = ATG_Oct_MLP_CIS: Attagene CIS-FACTORIAL HepG2 Assay for human Octamer-Binding Transcription Factor (Oct) (AID 2282993); conditions: HepG2 Attagene cis-factorial Oct reporter, mRNA; actives raise or lower the signal
Outline: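 HepG2 cells transiently transfected with cis-promoter-driven multiplexed reporter transcription units, dosed for 24 h. Reporter mRNA quantified by RT-PCR, fluorescent labelling, HpaI digestion and capillary electrophoresis; bidirectional fits versus DMSO baseline.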

[5] = molecular target: Cellular tumor antigen p53 (Homo sapiens) (UniProt P04637); test: ATG_p53_CIS: Attagene CIS-FACTORIAL HepG2 Assay for human p53 Transcription Factor (AID 2282994); conditions: HepG2 p53 cis-element reporter, Attagene mRNA; actives raise or lower the signal
Chain of Cellular tumor antigen p53 (Homo sapiens) (P04637 whole entry, looked up): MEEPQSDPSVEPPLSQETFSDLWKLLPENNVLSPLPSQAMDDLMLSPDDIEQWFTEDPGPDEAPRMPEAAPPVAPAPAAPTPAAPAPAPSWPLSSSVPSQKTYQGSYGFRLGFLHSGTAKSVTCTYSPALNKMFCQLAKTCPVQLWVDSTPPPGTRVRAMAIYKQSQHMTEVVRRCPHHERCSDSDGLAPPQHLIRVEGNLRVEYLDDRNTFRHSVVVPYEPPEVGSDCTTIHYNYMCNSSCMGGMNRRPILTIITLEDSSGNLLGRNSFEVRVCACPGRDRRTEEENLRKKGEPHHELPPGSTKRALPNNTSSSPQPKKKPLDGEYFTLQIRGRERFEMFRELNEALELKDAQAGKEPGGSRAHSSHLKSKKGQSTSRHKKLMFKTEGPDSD
Outline: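 HepG2 cells transiently transfected with multiplexed cis-regulated reporter transcription units read endogenous TF activity. After 24 h compound exposure, reporter mRNA was quantified by RT-PCR, fluorescent labelling, HpaI digestion and capillary electrophoresis; bidirectional fits versus DMSO baseline.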

[6] = BSK_3C_TissueFactor: BioMAP Diversity Plus: 3C Assay for Tissue Factor Biomarker Activity (AID 2282997); conditions: BioMAP 3C HUVEC, tissue factor biomarker readout; actives raise or lower the signal
Outline: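 Primary human umbilical vein endothelial cells in the 3C system were exposed to test chemical for 24 h, then Tissue Factor measured by ELISA. Activity was fitted bidirectionally against DMSO as negative control and baseline.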

[7] = BSK_3C_uPAR: BioMAP Diversity Plus: 3C Assay for Urokinase-type plasminogen activator receptor (uPAR) Biomarker Activity (AID 2282998); conditions: BioMAP 3C HUVEC, uPAR biomarker ELISA; actives raise or lower the signal
Outline: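 Human umbilical vein endothelial primary cells were exposed to test chemical for 24 h. Cell-surface uPAR was then quantified by ELISA, and responses were fitted bidirectionally against DMSO as negative control and baseline.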

[8] = BSK_3C_VCAM1: BioMAP Diversity Plus: 3C Assay for Vascular cell adhesion molecule 1 (VCAM1) Biomarker Activity (AID 2282999); conditions: BioMAP 3C HUVEC, VCAM1 ELISA, cytokine-stimulated; actives raise or lower the signal
Outline: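 Human umbilical vein endothelial cells were dosed with compound for 24 h, after which cell-surface VCAM-1 was quantified by ELISA. Bidirectional curve fitting used DMSO as negative control and activity baseline.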

[9] = BSK_4H_Eotaxin3: BioMAP Diversity Plus: 4H Assay for Eotaxin 3 Biomarker Activity (AID 2283000); conditions: primary human endothelial cells (HUVEC); actives raise or lower the signal
Outline: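 HUVEC, 24 h post-dose, ELISA for Eotaxin-3/CCL26. Gain or loss of signal fitted bidirectionally vs DMSO baseline.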

[10] = molecular target: human Peroxisome Proliferator-activated Receptor alpha (PPARa), PPARA (gene 5465) (UniProt Q07869); test: ATG_PPARa_TRANS: Attagene TRANS-FACTORIAL HepG2 Assay for human Peroxisome Proliferator-activated Receptor alpha (PPARa) (AID 2283001; active = hit-call score of the fitted dose curve at least 0.9, where 1 is the maximum;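 for AC50: potency for gain of reporter signal over DMSO so agonist or activator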)
Chain of human Peroxisome Proliferator-activated Receptor alpha (PPARa), PPARA (gene 5465) (Q07869 whole entry, looked up, the tested form may be a part): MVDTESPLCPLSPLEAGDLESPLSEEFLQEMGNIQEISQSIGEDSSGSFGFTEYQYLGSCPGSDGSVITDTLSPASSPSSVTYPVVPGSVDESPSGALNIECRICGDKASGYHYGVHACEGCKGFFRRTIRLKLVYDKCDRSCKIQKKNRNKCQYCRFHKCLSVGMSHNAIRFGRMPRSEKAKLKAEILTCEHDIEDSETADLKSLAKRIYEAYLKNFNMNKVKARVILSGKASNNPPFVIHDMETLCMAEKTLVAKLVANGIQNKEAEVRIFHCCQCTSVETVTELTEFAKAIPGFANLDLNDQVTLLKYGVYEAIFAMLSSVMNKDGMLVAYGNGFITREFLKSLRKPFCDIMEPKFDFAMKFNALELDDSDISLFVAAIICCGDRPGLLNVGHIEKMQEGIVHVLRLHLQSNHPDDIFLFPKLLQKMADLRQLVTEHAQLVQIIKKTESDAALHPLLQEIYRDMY
Outline: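 HepG2 cells transiently transfected with multiplexed GAL4-UAS reporter units and chimeric NR-Gal4 constructs were dosed for 24 h. Reporter mRNA was measured by RT-PCR with fluorescent labelling and capillary electrophoresis; gain of signal fitted against DMSO.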

Measured: AC50

CCCCCCCCCCCCCC[N+](C)(C)C
active: [3] 5 µM and 6.55 µM | [4] 11.1 µM | [6] 5.43 µM | [7] 1.25 µM | [8] 4.71 µM | [9] 2.93 µM
inactive: [1] | [2] | [4] | [5] | [10]

OCCC(F)(F)C(F)(F)C(F)(F)C(F)(F)C(F)(F)C(F)(F)F
inactive: [1] | [3] | [4] | [5] | [6] | [7] | [8] | [9] | [10]
active: [3] 50.3 µM | [4] 136 µM | [6] 46.3 µM and 30 µM | [7] 43.6 µM and 47.3 µM | [8] 51.7 µM | [9] 0.436 µM

O=C(/C=C/c1ccc(O)cc1)CC(=O)/C=C/c1ccc(O)cc1
active: [3] 2.65 µM
inactive: [1] | [2] | [4] | [5] | [10]

CCCCC(CC)COC(=O)CCCCC(=O)OCC(CC)CCCC (configuration not stated)
not listed: [8]
inactive: all other assays above

O=C(O)Cc1cc(I)c(Oc2cc(I)c(O)c(I)c2)c(I)c1
inactive: [5] | [7] | [9] | [10]
active: [1] 48.6 µM and 16.8 µM | [2] 105 µM and 46.1 µM | [3] 17 µM and 16.9 µM | [4] 34.8 µM and 33.3 µM | [6] 24.3 µM | [10] 67 µM

COc1cc(CCC(=O)CC(=O)CCc2ccc(O)c(OC)c2)ccc1O
active: [3] 24.8 µM | [4] 68.8 µM | [5] 100 µM
inactive: [1] | [2] | [10]

CCCCC(CC)COC(=O)CCCCC(=O)OCc1ccccc1 (configuration not stated)
not listed: [2]
inactive: all other assays above

CC(O)CO (configuration not stated)
not listed: [8]
inactive: all other assays above

FC(F)(I)C(F)(F)C(F)(F)C(F)(F)C(F)(F)C(F)(F)I
active: [3] 11.1 µM | [10] 27.3 µM
inactive: [1] | [2] | [4] | [5]

CC(=O)NC1(c2cccc(F)c2)CCN(CC[C@@]2(c3ccc(Cl)c(Cl)c3)CN(c3ccccc3)C(=O)CO2)CC1
inactive: [6] | [10]
active: [1] 61.5 µM | [2] 55 µM | [3] 9.13 µM | [4] 37.3 µM | [5] 18.4 µM | [7] 20.4 µM | [9] 27.1 µM

CC[C@H](C)[C@@H](C(=O)O)n1sc2ccccc2c1=O
active: [3] 73.8 µM
not listed: [2] | [8] | [10]
inactive: all other assays above

COCC(C)O (configuration not stated)
not listed: [8]
inactive: all other assays above

Cc1ccc(S(=O)(=O)O)c(C)c1
inactive: [1] | [2] | [3] | [4] | [5] | [10]

OC1CCCCC1
not listed: [2] | [8]
inactive: all other assays above

CN1CCC[C@H]1c1cccnc1
not listed: [2] | [5] | [8]
inactive: all other assays above

CCCCCCC(=O)O
not listed: [2] | [8]
inactive: all other assays above

CC(C)CCCCCCOC(=O)CCCCC(=O)OCCCCCCC(C)C
not listed: [8]
inactive: all other assays above

COc1ccc([N+](=O)[O-])cc1N
not listed: [8]
inactive: all other assays above

CC(C)(C)c1cc(C(C)(C)C)c(O)c(C(C)(C)C)c1
active: [3] 49.6 µM and 57.1 µM | [4] 27.6 µM and 43.2 µM
inactive: [1] | [5] | [6] | [7] | [9]

NC(=O)N1C(=O)C(C(=O)c2cc(Cl)cs2)c2cc(F)c(Cl)cc21 (configuration not stated)
inactive: [1] | [5] | [10]
active: [3] 6.05 µM | [4] 11 µM | [6] 5.53 µM | [7] 14.7 µM | [9] 14.9 µM

c1ccc2cc3c(ccc4ccccc43)cc2c1
active: [4] 1.21 µM and 7.63 µM | [9] 2.48 µM
inactive: [1] | [4] | [5] | [6] | [7] | [10]

CCOC(=O)CC(O)(CC(=O)OCC)C(=O)OCC
active: [10] 34.3 µM
inactive: [1] | [2] | [3] | [4] | [5] | [6] | [7] | [9] | [10]

ClC1=C(Cl)C(Cl)(Cl)C(Cl)=C1Cl
active: [2] 8.6 µM and 5.05 µM | [3] 3.07 µM and 6.04 µM | [4] 13.4 µM and 6.26 µM | [5] 17.4 µM and 11.1 µM | [6] 5.07 µM | [7] 5.21 µM | [9] 7.45 µM
inactive: [1] | [10]

CCCCC[C@H](O)CC(=O)CCc1ccc(O)c(OC)c1
inactive: [1] | [2] | [4] | [5] | [10]
active: [3] 29.9 µM

O=[N+]([O-])c1ccc(O)cc1
not listed: [8]
inactive: all other assays above

OC1CCC(C2CCCCC2)CC1 (configuration not stated)
active: [3] 140 µM [middle of 4 runs]
not listed: [2] | [8]
inactive: all other assays above

CCCCCCCCC(=O)O
active: [10] 11.4 µM and 41.6 µM
not listed: [2] | [8]
inactive: all other assays above

CCN(CC)CCNc1ccc(CNC=O)c2sc3ccc(OC)cc3c(=O)c12
active: [1] 0.508 µM | [3] 0.0735 µM | [4] 0.842 µM | [5] 0.117 µM | [6] 31.2 µM | [7] 12.3 µM | [8] 26.8 µM | [9] 29.2 µM | [10] 0.878 µM

NC(=O)N(O)[C@@H]1C=C[C@H](Oc2cccc(Oc3ccc(F)cc3)c2)C1
active: [3] 20.6 µM | [4] 33 µM
not listed: [8]
inactive: all other assays above

Cc1cc(C)c(O)c(C)c1
active: [3] 27.7 µM | [4] 100 µM
not listed: [2]
inactive: all other assays above

CC(O)C(=O)O (configuration not stated)
inactive: [1] | [2] | [3] | [4] | [5] | [10]

CCCCCCCCCCCCc1ccccc1S(=O)(=O)O
not listed: [8]
inactive: all other assays above

COC(=O)CCCCC(=O)OC
not listed: [2]
inactive: all other assays above

O=C(O)c1ccccc1C(c1ccc(O)cc1)c1ccc(O)cc1
not listed: [5] | [8]
inactive: all other assays above

CCCCCCCC(=O)O
not listed: [2] | [8]
inactive: all other assays above

CCCOC(=O)c1ccc(O)cc1
inactive: [1] | [3] | [4] | [5] | [6] | [7] | [9] | [10]
active: [3] 77.7 µM | [4] 168 µM

CCCCCCCCOC(=O)CCCCCCCCC(=O)OCCCCCCCC
not listed: [8]
inactive: all other assays above

— PubChem BioAssay (EPA / NIEHS)
